# How the values were obtained:
# [1] = biological target: MAP/microtubule affinity-regulating kinase 3 (Homo sapiens) (UniProt P27448); settings: at 1 µM;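 also: reported values are averaged percent inhibition of MARK3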
# [2] = biological target: T1, MAP/microtubule affinity-regulating kinase 4 (Homo sapiens) (UniProt Q96L34); settings: at 0.1 µM
# T1 sequence (whole entry): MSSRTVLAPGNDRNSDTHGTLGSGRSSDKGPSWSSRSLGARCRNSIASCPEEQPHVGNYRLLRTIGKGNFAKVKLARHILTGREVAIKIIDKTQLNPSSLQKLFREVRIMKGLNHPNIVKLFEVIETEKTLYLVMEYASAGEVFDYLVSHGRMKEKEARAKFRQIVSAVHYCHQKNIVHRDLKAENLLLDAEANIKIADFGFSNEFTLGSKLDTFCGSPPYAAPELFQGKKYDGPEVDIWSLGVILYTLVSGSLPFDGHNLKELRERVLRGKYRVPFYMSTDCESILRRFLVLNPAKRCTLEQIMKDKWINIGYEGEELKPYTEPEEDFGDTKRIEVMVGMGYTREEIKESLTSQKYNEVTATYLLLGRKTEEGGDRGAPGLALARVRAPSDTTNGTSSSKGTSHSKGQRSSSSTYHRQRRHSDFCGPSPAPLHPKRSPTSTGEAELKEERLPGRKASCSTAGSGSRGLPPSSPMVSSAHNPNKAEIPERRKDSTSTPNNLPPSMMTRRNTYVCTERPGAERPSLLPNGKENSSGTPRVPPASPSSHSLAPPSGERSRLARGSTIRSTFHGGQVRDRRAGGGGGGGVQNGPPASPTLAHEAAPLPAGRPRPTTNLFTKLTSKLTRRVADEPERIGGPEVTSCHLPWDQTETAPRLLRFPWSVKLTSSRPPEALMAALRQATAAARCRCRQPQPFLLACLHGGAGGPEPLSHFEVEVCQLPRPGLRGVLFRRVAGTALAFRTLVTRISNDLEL
# [3] = biological target: T1, MAP/microtubule affinity-regulating kinase 4 (Homo sapiens); settings: at 1 µM
# [4] = biological target: Maternal embryonic leucine zipper kinase (Homo sapiens) (UniProt Q14680); settings: at 0.1 µM
# Sequence of Maternal embryonic leucine zipper kinase (Homo sapiens) (Q14680 whole entry, looked up): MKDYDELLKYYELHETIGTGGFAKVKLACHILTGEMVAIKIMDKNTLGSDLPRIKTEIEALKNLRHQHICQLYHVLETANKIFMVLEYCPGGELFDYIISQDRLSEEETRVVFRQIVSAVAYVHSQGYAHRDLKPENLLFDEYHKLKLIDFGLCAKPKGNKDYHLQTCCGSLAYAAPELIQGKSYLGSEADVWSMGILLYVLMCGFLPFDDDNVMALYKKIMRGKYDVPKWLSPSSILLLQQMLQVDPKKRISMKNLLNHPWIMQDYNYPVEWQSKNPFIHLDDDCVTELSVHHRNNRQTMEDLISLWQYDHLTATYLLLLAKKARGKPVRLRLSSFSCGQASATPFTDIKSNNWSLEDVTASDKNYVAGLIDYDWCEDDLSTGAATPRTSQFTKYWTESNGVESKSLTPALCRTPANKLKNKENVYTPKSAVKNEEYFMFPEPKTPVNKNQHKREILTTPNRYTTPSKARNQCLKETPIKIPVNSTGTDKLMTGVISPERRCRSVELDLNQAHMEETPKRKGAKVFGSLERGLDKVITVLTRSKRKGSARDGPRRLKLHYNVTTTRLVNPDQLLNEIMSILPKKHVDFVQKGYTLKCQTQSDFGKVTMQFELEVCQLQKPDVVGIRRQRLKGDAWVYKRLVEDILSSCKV
# [5] = biological target: Maternal embryonic leucine zipper kinase (Homo sapiens) (UniProt Q14680); settings: at 1 µM
# [6] = biological target: MAP kinase-interacting serine/threonine-protein kinase 1 (Homo sapiens) (UniProt Q9BUB5); settings: at 0.1 µM
# Sequence of MAP kinase-interacting serine/threonine-protein kinase 1 (Homo sapiens) (Q9BUB5 whole entry, looked up): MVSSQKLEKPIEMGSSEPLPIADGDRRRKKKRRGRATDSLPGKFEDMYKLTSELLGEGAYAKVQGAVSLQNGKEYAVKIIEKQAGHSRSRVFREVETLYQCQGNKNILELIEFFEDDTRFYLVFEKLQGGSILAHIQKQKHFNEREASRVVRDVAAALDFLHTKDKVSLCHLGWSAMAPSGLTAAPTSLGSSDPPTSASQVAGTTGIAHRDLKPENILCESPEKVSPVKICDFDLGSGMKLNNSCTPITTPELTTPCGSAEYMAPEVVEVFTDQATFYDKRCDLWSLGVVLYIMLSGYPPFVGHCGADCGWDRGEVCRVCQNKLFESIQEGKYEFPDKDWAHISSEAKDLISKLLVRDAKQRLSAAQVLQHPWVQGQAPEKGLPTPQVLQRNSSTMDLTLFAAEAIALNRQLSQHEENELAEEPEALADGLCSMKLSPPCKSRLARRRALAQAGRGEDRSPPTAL
# [7] = biological target: MAP kinase-interacting serine/threonine-protein kinase 1 (Homo sapiens) (UniProt Q9BUB5); settings: at 1 µM
# [8] = biological target: MAP kinase-interacting serine/threonine-protein kinase 2 (Homo sapiens) (UniProt Q9HBH9); settings: at 0.1 µM
# Sequence of MAP kinase-interacting serine/threonine-protein kinase 2 (Homo sapiens) (Q9HBH9 whole entry, looked up): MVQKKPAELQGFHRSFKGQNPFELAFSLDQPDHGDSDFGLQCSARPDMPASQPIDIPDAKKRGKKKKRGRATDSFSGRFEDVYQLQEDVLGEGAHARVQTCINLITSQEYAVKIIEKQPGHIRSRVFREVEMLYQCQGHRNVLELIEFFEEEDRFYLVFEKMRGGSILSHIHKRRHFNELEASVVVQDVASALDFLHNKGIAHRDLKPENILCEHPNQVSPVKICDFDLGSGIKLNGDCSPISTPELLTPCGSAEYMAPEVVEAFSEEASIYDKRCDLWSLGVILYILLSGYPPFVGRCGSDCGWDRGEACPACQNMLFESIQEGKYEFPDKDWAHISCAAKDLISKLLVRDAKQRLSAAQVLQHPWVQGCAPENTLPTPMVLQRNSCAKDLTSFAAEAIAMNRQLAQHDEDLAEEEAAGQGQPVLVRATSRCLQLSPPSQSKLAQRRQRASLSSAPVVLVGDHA
# [9] = biological target: MAP kinase-interacting serine/threonine-protein kinase 2 (Homo sapiens) (UniProt Q9HBH9); settings: at 1 µM
# [10] = biological target: Serine/threonine-protein kinase MARK2 (Homo sapiens) (UniProt Q7KZI7); settings: at 0.1 µM
# Sequence of Serine/threonine-protein kinase MARK2 (Homo sapiens) (Q7KZI7 whole entry, the tested form may be a part): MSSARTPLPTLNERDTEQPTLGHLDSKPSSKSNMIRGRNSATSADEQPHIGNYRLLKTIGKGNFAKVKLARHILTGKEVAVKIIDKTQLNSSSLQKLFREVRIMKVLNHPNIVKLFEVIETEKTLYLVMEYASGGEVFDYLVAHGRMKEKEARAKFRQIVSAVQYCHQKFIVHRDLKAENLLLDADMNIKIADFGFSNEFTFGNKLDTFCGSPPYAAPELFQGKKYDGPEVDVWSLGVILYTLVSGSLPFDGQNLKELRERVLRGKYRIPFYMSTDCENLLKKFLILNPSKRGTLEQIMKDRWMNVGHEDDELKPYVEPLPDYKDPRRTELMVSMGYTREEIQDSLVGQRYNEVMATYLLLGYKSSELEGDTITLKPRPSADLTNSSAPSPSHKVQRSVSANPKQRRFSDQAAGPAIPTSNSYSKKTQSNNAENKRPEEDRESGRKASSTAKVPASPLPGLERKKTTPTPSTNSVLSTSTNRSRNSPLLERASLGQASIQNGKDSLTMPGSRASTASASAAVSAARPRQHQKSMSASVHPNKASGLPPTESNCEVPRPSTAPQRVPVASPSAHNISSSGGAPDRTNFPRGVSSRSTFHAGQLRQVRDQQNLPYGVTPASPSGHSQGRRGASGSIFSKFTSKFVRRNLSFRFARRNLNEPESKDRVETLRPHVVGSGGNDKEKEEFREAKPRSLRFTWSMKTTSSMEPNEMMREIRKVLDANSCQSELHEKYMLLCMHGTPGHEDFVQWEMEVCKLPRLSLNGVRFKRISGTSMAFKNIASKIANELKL
# [11] = biological target: Serine/threonine-protein kinase MARK2 (Homo sapiens) (UniProt Q7KZI7); settings: at 1 µM
# [12] = biological target: PAS domain-containing serine/threonine-protein kinase (Homo sapiens) (UniProt Q96RG2); settings: at 0.1 µM
# [13] = biological target: PAS domain-containing serine/threonine-protein kinase (Homo sapiens) (UniProt Q96RG2); settings: at 1 µM
# [14] = biological target: Phosphorylase b kinase gamma catalytic chain, skeletal muscle/heart isoform (Homo sapiens) (UniProt Q16816); settings: at 0.1 µM
# Sequence of Phosphorylase b kinase gamma catalytic chain, skeletal muscle/heart isoform (Homo sapiens) (Q16816 whole entry, looked up, canonical isoform): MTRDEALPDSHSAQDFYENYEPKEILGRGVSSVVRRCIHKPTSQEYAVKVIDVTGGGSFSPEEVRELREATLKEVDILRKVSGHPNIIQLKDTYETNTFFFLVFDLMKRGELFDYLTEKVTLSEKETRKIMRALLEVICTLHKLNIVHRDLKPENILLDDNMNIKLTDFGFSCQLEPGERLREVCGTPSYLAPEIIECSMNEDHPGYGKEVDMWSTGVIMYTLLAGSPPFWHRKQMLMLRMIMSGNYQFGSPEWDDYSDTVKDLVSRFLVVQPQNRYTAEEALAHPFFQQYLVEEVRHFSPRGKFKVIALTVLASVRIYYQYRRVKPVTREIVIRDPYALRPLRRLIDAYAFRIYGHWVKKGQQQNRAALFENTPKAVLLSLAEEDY
# [15] = biological target: Phosphorylase b kinase gamma catalytic chain, skeletal muscle/heart isoform (Homo sapiens) (UniProt Q16816); settings: at 1 µM
# [16] = biological target: T2, Phosphorylase b kinase gamma catalytic chain, liver/testis isoform (Homo sapiens) (UniProt P15735); settings: at 0.1 µM
# T2 sequence (whole entry): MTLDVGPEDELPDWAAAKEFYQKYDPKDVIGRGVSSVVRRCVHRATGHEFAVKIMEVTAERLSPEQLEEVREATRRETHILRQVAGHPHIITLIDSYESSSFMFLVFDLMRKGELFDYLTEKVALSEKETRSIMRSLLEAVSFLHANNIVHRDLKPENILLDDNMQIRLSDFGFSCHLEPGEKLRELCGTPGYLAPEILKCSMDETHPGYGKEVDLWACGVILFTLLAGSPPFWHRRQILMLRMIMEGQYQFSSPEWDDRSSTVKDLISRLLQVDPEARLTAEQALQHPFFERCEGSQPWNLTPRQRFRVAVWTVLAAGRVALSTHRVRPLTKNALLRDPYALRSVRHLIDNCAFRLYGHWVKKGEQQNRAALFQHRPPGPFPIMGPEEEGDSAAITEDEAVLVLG
# [17] = biological target: T2, Phosphorylase b kinase gamma catalytic chain, liver/testis isoform (Homo sapiens); settings: at 1 µM
# [18] = biological target: Serine/threonine-protein kinase pim-1 (Homo sapiens) (UniProt P11309); settings: at 0.1 µM
# Sequence of Serine/threonine-protein kinase pim-1 (Homo sapiens) (P11309 whole entry, looked up): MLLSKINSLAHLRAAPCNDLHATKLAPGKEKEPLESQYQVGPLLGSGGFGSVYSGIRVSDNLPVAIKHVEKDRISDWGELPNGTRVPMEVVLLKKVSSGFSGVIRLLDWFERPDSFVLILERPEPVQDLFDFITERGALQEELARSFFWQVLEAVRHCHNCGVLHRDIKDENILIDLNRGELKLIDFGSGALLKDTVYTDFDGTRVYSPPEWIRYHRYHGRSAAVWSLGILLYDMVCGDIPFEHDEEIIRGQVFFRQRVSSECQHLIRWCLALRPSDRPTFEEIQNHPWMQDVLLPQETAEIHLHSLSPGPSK
# [19] = biological target: Serine/threonine-protein kinase pim-1 (Homo sapiens) (UniProt P11309); settings: at 1 µM
# [20] = biological target: Serine/threonine-protein kinase pim-2 (Homo sapiens) (UniProt Q9P1W9); settings: at 0.1 µM;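 also: reported value is the mean percent inhibition of PIM2, measured in the GSK PKIS kinase inhibitor set screen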
# Sequence of Serine/threonine-protein kinase pim-2 (Homo sapiens) (Q9P1W9 whole entry, looked up): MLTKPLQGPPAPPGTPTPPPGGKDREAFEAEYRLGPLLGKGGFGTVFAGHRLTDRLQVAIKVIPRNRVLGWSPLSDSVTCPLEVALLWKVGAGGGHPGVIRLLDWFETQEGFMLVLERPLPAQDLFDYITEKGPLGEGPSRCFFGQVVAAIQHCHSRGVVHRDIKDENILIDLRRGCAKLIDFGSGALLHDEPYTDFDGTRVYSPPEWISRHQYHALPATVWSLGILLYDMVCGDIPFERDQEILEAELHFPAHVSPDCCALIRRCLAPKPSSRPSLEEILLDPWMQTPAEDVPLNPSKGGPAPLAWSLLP
# Sequence of MAP/microtubule affinity-regulating kinase 3 (Homo sapiens) (P27448 whole entry, looked up): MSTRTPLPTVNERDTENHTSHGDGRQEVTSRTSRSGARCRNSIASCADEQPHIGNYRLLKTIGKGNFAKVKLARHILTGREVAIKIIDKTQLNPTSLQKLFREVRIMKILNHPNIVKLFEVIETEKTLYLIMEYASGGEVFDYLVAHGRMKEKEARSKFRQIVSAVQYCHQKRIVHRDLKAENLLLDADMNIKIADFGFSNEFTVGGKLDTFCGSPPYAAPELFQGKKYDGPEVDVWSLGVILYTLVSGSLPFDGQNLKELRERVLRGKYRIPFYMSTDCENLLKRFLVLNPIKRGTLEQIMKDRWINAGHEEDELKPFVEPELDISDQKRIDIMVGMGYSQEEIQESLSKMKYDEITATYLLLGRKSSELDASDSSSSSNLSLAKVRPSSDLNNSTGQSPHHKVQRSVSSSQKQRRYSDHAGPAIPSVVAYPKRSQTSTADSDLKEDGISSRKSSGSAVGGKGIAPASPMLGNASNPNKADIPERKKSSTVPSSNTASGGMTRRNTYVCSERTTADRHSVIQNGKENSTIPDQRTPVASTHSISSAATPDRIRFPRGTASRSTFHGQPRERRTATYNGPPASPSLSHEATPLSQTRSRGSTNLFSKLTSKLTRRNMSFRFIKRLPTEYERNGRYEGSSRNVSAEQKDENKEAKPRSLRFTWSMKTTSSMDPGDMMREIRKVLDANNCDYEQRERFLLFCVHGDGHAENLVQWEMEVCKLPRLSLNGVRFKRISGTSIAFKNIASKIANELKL
Compound,inhibition [1] [%],inhibition [2] [%],inhibition [3] [%],inhibition [4] [%],inhibition [5] [%],inhibition [6] [%],inhibition [7] [%],inhibition [8] [%],inhibition [9] [%],inhibition [10] [%],inhibition [11] [%],inhibition [12] [%],inhibition [13] [%],inhibition [14] [%],inhibition [15] [%],inhibition [16] [%],inhibition [17] [%],inhibition [18] [%],inhibition [19] [%],inhibition [20] [%]
CS(=O)(=O)CCNCc1ccc(-c2ccc3ncnc(Nc4ccc(OCc5ccccc5)c(Cl)c4)c3c2)o1,1.81,0.94,1.91,2.31,3.16,2.34,6.26,1.96,9.71,0.91,3.76,0.71,0.11,1.63,6.13,-1.65,-2.44,0.36,1.78,-0.34
O=C1Nc2ccc(C(=O)c3ccco3)cc2C1=Cc1cc(Cl)c(O)c(Cl)c1,8.65,1.71,6.69,4.89,17.8,4.13,11.5,6.52,34.7,2.14,8.29,-0.44,-0.13,2.98,9.29,3.61,2.94,3.39,31.8,2.1
O=C1NC(=O)C(c2ccccc2Cl)=C1Nc1cccc(O)c1,13.6,0.9,8.27,1.6,4.56,0.62,2.78,0.71,0.58,1.47,8.31,0.42,-0.94,1.1,1.82,3.35,0.71,1.24,1.62,-0.21
NC(=O)c1cccc(Nc2nccc(Nc3cccc4[nH]ncc34)n2)c1,11.9,1.34,11.8,-1.78,8.97,0.69,25.3,0.64,23.7,0.92,10.3,0.03,1.81,0.63,12.6,-5.45,-1.62,0.6,1.43,0.4
O=C1NC(=O)C(c2cccc(Cl)c2)=C1Nc1ccc(O)c(Cl)c1,18.6,2.36,17.3,0.77,6.85,0.35,7.25,0.54,1.96,0.55,16.3,1.02,0.49,2.04,6.07,1.35,-1.03,1.35,3.87,0.87
NS(=O)(=O)c1cccc(-c2ccc3c(NC(=O)C4CC4)n[nH]c3c2)c1,3.86,1.62,6.55,0.79,3.48,-0.26,7.26,-1.27,1.02,0.51,4.42,-1.09,-1.37,2.99,2.11,-4.36,-2.76,-0.14,1.01,0.46
c1cnn2ncc(-c3ccnc(Nc4ccc5c(c4)OCCO5)n3)c2c1,24.8,3.11,16.4,11.6,51.6,3.95,14.5,4.36,25.9,0.05,14.3,-0.33,0.82,5.46,27.6,7.04,17.1,0.98,7.95,0.25
COc1cc2c(cc1Nc1nc(N3CCc4ccccc43)c3cc[nH]c3n1)N(C(=O)CN(C)C)CC2,6.25,0.37,1.93,1.9,2.27,1.09,5.08,0.08,7.67,1.14,0.39,1.45,-0.16,–,3.14,3.23,0.08,0.66,-0.15,-0.35
Nc1ncnc2occ(-c3ccc(NC(=O)Nc4cccc(C(F)(F)F)c4)cc3)c12,5.23,2.8,4.23,3.16,–,11.2,38.7,9.53,53.9,1.27,3.83,-0.58,0.31,6.3,10.2,6.43,4.64,1.56,2.28,0.42
CCn1c(-c2nonc2N)nc2c(C#CC(C)(C)O)nc(CN3CCCC3)cc21,15.4,3.5,7.13,1.68,5.55,-0.28,0.88,-0.06,1.84,3.94,10,0.49,1.59,2.9,2.56,-2.3,-1.9,0.28,-0.73,0.26
CCn1c(-c2nonc2N)nc2cncc(C(=O)N3CCNCC3)c21,7.99,2.3,1.48,6.1,9.51,2.42,2.99,1.78,0.78,2.18,2.03,-1.71,-0.89,3.09,4.51,8.34,7.28,0.31,2.05,-0.98
COc1ccc2cc(-c3c(-c4ccncc4)nc(-c4ccc([S+](C)[O-])cc4)n3C)ccc2c1 (configuration not stated),0.76,1.4,1.07,2.76,6.5,2.19,3.02,0.53,0.5,0.3,2.02,0.01,-1.68,2.27,–,4.08,1.1,-0.22,0.54,-0.02
CS(=O)(=O)CCNCc1ccc(-c2ccc3ncnc(Nc4ccc(OCc5cccc(F)c5)c(C(F)(F)F)c4)c3c2)o1,-2.72,1.59,-0.39,4.21,3.14,3.81,9.5,3.07,10.4,2.7,-0.27,-0.62,0.4,5.41,4.1,4.72,4.64,1.03,1.08,0.19
O=C1NC(=O)C(N2CCc3ccccc32)=C1c1ccc(Cl)cc1,2.11,3.11,2.16,4.84,6.67,2.34,3.78,1,3.38,0.05,2.02,0.1,-1.5,3.36,5.29,4.72,2.26,0.92,1.27,0.55

# From ChEMBL document CHEMBL1961873, “Compounds: GSK PKIS; Assays: Nanosyn kinase panel” (2012)
